Data on 25 compounds can be found in PubChem BioAssay (NCATS).

The nature of experiment [1]: Primary fluorescence-based thiol-reactive (MSTI) qHTS assay for identification of artifact compounds. (AID 1845221). Further: nearly all actives have a fitted effect of over 65% in size. Put shortly: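 Thiol-reactive compounds detected by quenching of 4 uM MSTI fluorescence (525/598 nm) after 1 h room-temperature dark incubation in PBS pH 7.4, 2% DMSO. qHTS titration; percent inhibition Hill-fitted against Acetyl-MSTI/MSTI controls.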
For orientation: Quantitative high-throughput screening tests each substance at several concentrations.

In experiment [2] the test system is Nanoluciferase (engineered Oplophorus gracilirostris luciferase). Put plainly: Primary Nanoluciferase (NLuc) qHTS assay for identification of artifact compounds. (AID 1845222). An outline of the steps: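 Luminescence from secreted NLuc (filtered, 1:55-diluted S16 cell medium) read 5 min after Nano-Glo substrate; compounds preincubated 15 min, RT. Hill fits of inhibition normalized to DMSO and no-enzyme.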

A short description of experiment [3]: Primary redox qHTS assay for identification of artifact compounds. (AID 1845223). An outline of the steps:
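Redox-cycling detection via DTT (250 uM final) oxidation coupled to Amplex Red (25 uM)/HRP (250 mU/mL) in HBSS. 15 min preincubation plus 30 min after DTT, room temperature. Ex/Em 525/598 nm; 4-parameter Hill fit against DMSO and 10 uM DA3003.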

Unmarked numbers belong to inactive results. Records with an inconclusive call do not appear. The source made the active and inactive calls. The call rests on the fitted dose curve; in most records, active means well fitted curve in the direction sought with a large enough effect; inconclusive means small, poorly fitted or top-dose-only effect, or another doubt; inactive means no such curve, though single readings can be large; an effect the other way counts as inactive or inconclusive. Where a SMILES comes first, the peptide text is derived from it. [ ]: non-standard residue; d: D form.
Potency means the concentration at half of the fitted maximal effect.

Regarding `COc1cc(C)c(C(=O)O[C@H]2[C@@H](O)[C@H](n3ccc(=O)[nH]c3=O)O[C@@H]2CO)c(OC)c1`, the Potency entry in experiment [1], in experiment [2] and in experiment [3] was “inactive” throughout.

As for `C[C@@H](OC(=O)/C=C/c1ccc(O)cc1)C1=C[C@]2(C=C[C@@H]3C(C(=O)O)=CO[C@@H](O[C@@H]4O[C@H](CO[C@@H]5O[C@H](CO)[C@@H](O)[C@H](O)[C@H]5O)[C@@H](O)[C@H](O)[C@H]4O)[C@@H]32)OC1=O`, the Potency in experiment [1] is 3.98 µM (active). Also, the Potency entry in experiment [2] and in experiment [3] was “inactive” each time.

With `COc1cc(C(C)=O)ccc1O[C@@H]1O[C@H](CO[C@@H]2O[C@@H](C)[C@H](O)[C@@H](O)[C@H]2O)[C@@H](O)[C@H](O)[C@H]1O`, the Potency entry in experiment [1], in experiment [2] and in experiment [3] was “inactive” throughout.

Take `C=C[C@H]1[C@H](O[C@@H]2O[C@H](CO[C@@H]3OC[C@](O)(CO)[C@H]3O)[C@@H](O)[C@H](O)[C@H]2O)OC=C2C(=O)OCC[C@H]21`: the Potency result in experiment [1] and in experiment [2] was “inactive” each time. In experiment [3], the Potency is 3.27 µM (active).

With `Cc1nc2c(-c3cnc(N)nc3)nc(N3CCOCC3)nc2n1C(C)C`, the Potency entry in experiment [1], in experiment [2] and in experiment [3] was “inactive” throughout.

As to `CCC(CCO[C@@H]1O[C@H](CO[C@H]2OC[C@](O)(CO)[C@H]2O)[C@@H](O)[C@H](O)[C@H]1O)C(C)(C)O` (stereo not given in full), the Potency result in experiment [1], in experiment [2] and in experiment [3] was “inactive” in each case.

Consider `CC(=O)N[C@H](Cc1ccc(O)cc1)C(=O)N[C@H](CCCN=C(N)N)C(=O)N[C@H](Cc1ccccc1)C(N)=O` (Ac-[dY]-[dR]-[dF]-NH2), for which the Potency entry in experiment [1], in experiment [2] and in experiment [3] was “inactive” each time.

For `C=C1CCC2C(C)(CO[C@@H]3O[C@H](CO)[C@@H](O)[C@H](O)[C@H]3O)C(O)CCC2(C)C1C(=O)CC1=CCOC1=O` (stereo not given in full), in experiment [1], the Potency is 10.3 µM (active). For the same compound, the Potency entry in experiment [2] and in experiment [3] was “inactive” throughout.

Consider `O=C(/C=C/c1ccc(O)cc1)OC[C@H]1O[C@@H](OC(=O)/C=C/c2ccccc2)[C@H](O)[C@@H](O)[C@@H]1O`, for which the Potency in experiment [1] is 11.6 µM (active). For the same compound, the Potency result in experiment [2] and in experiment [3] was “inactive” each time.

Consider `CC1(C(=O)O)CCCC2(C)C1CCC13CC(CCC21)C1(CO)OC31` (stereo not given), for which the Potency entry in experiment [1], in experiment [2] and in experiment [3] was “inactive” throughout.

On to `C=C1C(O[C@@H]2O[C@H](CO)[C@@H](O)[C@H](O)[C@@H]2O)CC2C(C)(C)C(O)CCC2(C)C1CC/C(C)=C\CO` (stereo not given in full), for which the Potency entry in experiment [1], in experiment [2] and in experiment [3] was “inactive” in each case.

As to `CN[C@@H]1[C@@H](O)[C@@H](O[C@@H]2[C@@H](O)[C@H](O[C@H]3O[C@H](CN)[C@@H](O)[C@H](O)[C@H]3O)[C@@H](N)C[C@H]2NC(=O)[C@@H](O)CN)OC[C@]1(C)O`, the Potency entry in experiment [1], in experiment [2] and in experiment [3] was “inactive” throughout.

In the case of `C[C@@H]1CC[C@H]2C(C)(C)[C@H](O)[C@H](O)C[C@]2(C)[C@@]12Cc1c(O)cc3c(c1O2)CNC3=O`, the Potency entry in experiment [1], in experiment [2] and in experiment [3] was “inactive” throughout.

In the case of `CCCOc1ccn2c(C(C)=O)cc(-c3ccccc3S(C)(=O)=O)c2c1`, the Potency entry in experiment [1], in experiment [2] and in experiment [3] was “inactive” throughout.

In the case of `CC1(O)CCC2C(C(=O)O)=COC(OC3OC(CO)C(O)C(O)C3OC(=O)/C=C/c3ccc(O)cc3)C21` (stereo not given), the Potency in experiment [1] was 3.27 µM (active). Besides, the Potency entry in experiment [2] and in experiment [3] was “inactive” in each case.

With `COC(=O)c1cc(CN2CCN(C(=N)N)CC2)cc(C(=O)N2CCN(C(=O)c3ccc(C(=N)N)cc3)CC2)c1`, the Potency entry in experiment [1], in experiment [2] and in experiment [3] was “inactive” throughout.

For `O=C(CCO[C@@H]1O[C@H](CO)[C@@H](O)[C@H](O)[C@H]1O)c1ccc(O)cc1`, the Potency result in experiment [1], in experiment [2] and in experiment [3] was “inactive” in each case.

Regarding `CC1NC(=O)CNC(=O)C(C(C)C)NC(=O)C2CCCN2C(=O)C(C(C)C)NC(=O)C(Cc2c[nH]c3ccccc23)NC1=O` (stereo not given) (cyclo(GAWVPV); configuration not given here), the Potency entry in experiment [1], in experiment [2] and in experiment [3] was “inactive” each time.

Turning to `CC1(C)O[C@@]2(C)CC[C@@H]1C[C@@H]2OC1OC(CO)C(O)C(O)C1O` (stereo not given in full), in experiment [1], the Potency is 7.36 µM (active). Also, the Potency result in experiment [2] and in experiment [3] was “inactive” in each case.

With `CC1=CC(=O)OC(C)(CC(C)(O)C(=O)O)C1` (stereo not given), the Potency entry in experiment [1], in experiment [2] and in experiment [3] was “inactive” each time.

With `C=CC(C)(C)C12CC3C(=O)NC(Cc4cnc[nH]4)C(=O)N3C1Nc1ccccc12` (stereo not given), the Potency entry in experiment [1], in experiment [2] and in experiment [3] was “inactive” throughout.

As for `CC(C)C(=O)c1cn(CC(=O)COc2ccc(Oc3ccccc3)cc2)c2ccc(C(=O)O)cc12`, the Potency result in experiment [1] and in experiment [3] was “inactive” throughout. In experiment [2], the Potency is 6.01 µM (active).

For the compound `COc1ccc(C(OC2OC(CO)C(O)C(O)C2O)C(C)O)cc1` (stereo not given), the Potency in experiment [1] is 14.7 µM (active). Further, the Potency entry in experiment [2] and in experiment [3] was “inactive” throughout.

As to `C=C1CCC(OC(C)=O)C2(C)CC3(O)OC(=O)C(C)=C3CC12` (stereo not given), the Potency result in experiment [1], in experiment [2] and in experiment [3] was “inactive” each time.

Take `C=C1CC2C3(C)C(O)CC(=O)C(C)(C)C3C(OC(C)=O)C(OC(C)=O)C2(C)C2C(=O)OC(C)(C(=O)OC)C(=O)C12C` (stereo not given): the Potency result in experiment [1], in experiment [2] and in experiment [3] was “inactive” each time.
